# Source: PubChem BioAssay AID652040 (Broad Institute, 2013)
# Measured potencies and affinities stand elsewhere. Calls of active or inactive are those of the source.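 How the source made its calls: active means falling luciferase signal whose fitted half-maximal concentration is at most twice the top tested dose; inconclusive means flat inhibition between 30 and 70% or a poor curve fit; inactive means the rest.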
# Assay: off-target signal loss in HeLa-CEM21 co-culture – HeLa F-luc CTL cells, cherry-picked, counter-screen for HIV-1 Env fusion inhibitor project, dose response (AID 652040);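 further: more negative values mean stronger loss of luciferase signal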
# Conditions: HeLa-F-luc CTL cells with CEM21, firefly luciferase counterscreen; series mostly up to 35 µM
row,SMILES,outcome
1,CCC(=NCc1ccc(F)cc1)c1c(O)n(C)c(=O)n(C)c1=O,inactive
2,Cn1nc(-c2ccc(OCC(=O)N3CCN(Cc4ccccc4)CC3)cc2)c2ccccc2c1=O,inactive
3,CCC(=NCCc1c[nH]c2ccccc12)c1c(O)n(C)c(=O)n(C)c1=O,inactive
